PubChem BioAssay AID738 (SRMLSC, 2007)
Hit rate of the full screen: of about 98,000 compounds, about 4,900 (5%) were called active. Cut-off read from the data, not from the text of the source: active = inhibition above about 30%; inactive = the rest. The entries come from a sample that favours actives as a whole.

assay: growth inhibition of yeast control strain, primary screen, counter-screen for post-Golgi transport modulator project (AID 738); conditions: efflux-deficient yeast background strain, growth absorbance A615, 16 h; at 10 µM; stronger effect = higher value

SMILES	inhibition
CN(C(=O)CSc1nnnn1-c1ccccc1)C1CCCCC1	38% (active)
COc1ccc(NC(=O)C(NC(C)=O)C(=O)NCc2ccccc2Cl)cc1 (stereo not given)	14% (inactive)
O=C(c1ccccn1)c1ncc(C(F)(F)F)cc1Cl	5.57% (inactive)
O=C1COc2ccc(NC(=O)N3CCN(c4ccc(F)cc4)CC3)cc2N1	-5.66% (inactive)
O=C(Cn1ccc([N+](=O)[O-])n1)NCc1cccs1	18.9% (inactive)
CC(C)c1ccc(N2CCN(C(=O)c3ccccc3NC(=O)/C=C(\C(=O)O)c3ccccc3)CC2)cc1	11.3% (inactive)
Cn1c(C(=O)NCCCN2CCCCC2)cc2sccc21	2.29% (inactive)
COCCNS(=O)(=O)c1cc(Br)ccc1OC	2.48% (inactive)
COc1ccc(-c2nnc(SCC(=O)NC3CCCCC3)o2)cc1OC	-2.95% (inactive)
Cc1ccc(-c2nc3ccccc3[nH]2)cc1NC(=O)c1sc2ccccc2c1Cl	12.1% (inactive)
O=C(/C=C/c1ccccc1)c1ccoc1	17.6% (inactive)
Cc1cccc(N(C(=O)Cc2cccs2)C(C(=O)NC2CCCC2)c2ccsc2)c1 (stereo not given)	2.59% (inactive)
CCOC(=O)c1cc2cc(C)ccc2[nH]1	10.2% (inactive)
Cc1c(Br)cc(C(=O)N2CCCCCC2)c(C)c1C	38.8% (active)
O=C(Nc1ccc2c(c1)CCC2)c1cccc(S(=O)(=O)N2CCN(c3ccc(F)cc3)CC2)c1	17.8% (inactive)
COc1cc(OC)c(C(=O)NC2CCCCCC2)cc1OC	46.5% (active)
COCCNC(=O)Cn1cc2c(n1)CCCCC2	2.72% (inactive)
Cc1cccc(CSc2nnc(Cn3c(=O)sc4ccccc43)n2C)c1	13.1% (inactive)
C=CCn1c(-c2ccc3[nH]c(C)c(C)c3c2)n[nH]c1=S	3.87% (inactive)
Cc1nc2ccccc2c(=O)n1CCCn1ccnc1	1.67% (inactive)
CCCn1c(SCC(=O)Nc2c(C)cccc2C)nnc1C(C)C	-4.88% (inactive)
Cc1c(C#N)c(NC(=O)c2ccccc2)n(Cc2ccccc2)c1C	8.33% (inactive)
Cc1nc(SCC(=O)Nc2cc(C)on2)c2c(C)c(C)sc2n1	-1.7% (inactive)
O=C(Cn1nnc(-c2ccccc2)n1)NCc1ccc2c(c1)OCO2	2.85% (inactive)

SMILES	inhibition
N=c1c2c(-c3ccccc3)c(-c3ccccc3)oc2ncn1Cc1ccco1	26.2% (inactive)
CC(C)OCCCNC(=O)C1CC(=O)N(C2CCCCCCC2)C1 (stereo not given)	0.87% (inactive)
CCn1c(SCC(=O)Nc2ccccc2F)nc2c(c1=O)SC(C)C2 (stereo not given)	103% (active)
CC(NCCO)C(=O)C12CC3CC(CC(C3)C1)C2 (stereo not given)	-1.14% (inactive)
COc1ccc(Cl)cc1C(=O)Nc1ccc(N(C)C(C)=O)cc1	32.4% (active)
COc1cc(OC)c(-n2c(C)cc(C=O)c2C)cc1Cl	20.4% (inactive)
Cc1ccc(NC(=O)CN2CCc3ccccc3C2)cc1	8.09% (inactive)
CSCCC(NS(=O)(=O)c1ccc2c(c1)oc(=O)n2C)C(=O)NC1CCCc2ccccc21 (stereo not given)	-5.76% (inactive)
Cc1ccc(C(=O)NC2CCN(C(=O)N3CCOCC3)CC2)cc1	7.51% (inactive)
Cc1ccc(NC(=O)N2CCC(c3nc4c(nnn4Cc4c(F)cccc4Cl)c(=O)[nH]3)CC2)cc1	8.76% (inactive)
COc1ccccc1N1CC(C(=O)Nc2ccc(S(=O)(=O)N3CCOCC3)cc2)CC1=O (stereo not given)	5.2% (inactive)
COc1cccc(CNc2nc3nc4c(c(=O)n3[nH]2)CCC4)c1	3.19% (inactive)
Cc1ccccc1OCc1nnc(SCC(=O)N2c3ccccc3Sc3ccc(Cl)cc32)o1	5.3% (inactive)
CCOC(=O)c1nn(-c2cccc(C)c2)cc1C(=O)c1ccccc1	12.9% (inactive)
Brc1ccc(/C=N/N2CCN(C3c4ccccc4-c4ccccc43)CC2)s1	-3.33% (inactive)
COc1cc(OC)c(C(=O)NC2CC(C)(C)NC(C)(C)C2)cc1OC	-5.38% (inactive)
COc1cccc(Oc2ccc(N)cc2)c1	34% (active)
Cc1ccccc1-n1c(C)cc(/C=N/NC(=O)c2ccc(CN3CCOCC3)cc2)c1C	7.99% (inactive)
C=CCN(CC=C)C(=O)CN1C(=O)c2ccccc2C1=O	3.29% (inactive)
CCOC(=O)/C(C#N)=C/c1ccc(OCC(=O)Nc2ccccc2)c(OC)c1	2.95% (inactive)
Cc1cc(N)n2nc(-c3ccc(C(C)(C)C)cc3)cc2n1	31% (active)
CCC(c1nnnn1Cc1ccco1)N(Cc1cc2cc(OC)ccc2[nH]c1=O)C1CCCCC1 (stereo not given)	29.9% (inactive)
COc1ccc(-c2nc3ccccc3n2CCC(C)C)cc1OC	44.3% (active)
CCOC(=O)N1CCC(NC(=O)Cn2cc3c(n2)CCCCC3)CC1	31.9% (active)

SMILES	inhibition
CCCn1c(SCC(N)=O)nnc1C(C)C	5.31% (inactive)
Cc1ccc(OCC(=O)N/N=C/c2ccncc2)cc1	7.69% (inactive)
O=C(Nc1ccccc1)OCc1cn(-c2ccc(Cl)cc2)nn1	17.4% (inactive)
CCc1ccc(NC(=O)CSc2nc3ccccc3c(=O)n2CCN2CCOCC2)cc1	7.51% (inactive)
O=C1CC(C(F)(F)C(F)(F)C(F)(F)C(F)(F)F)=Nc2ccccc2N1	16.7% (inactive)
Oc1ccccc1/C=N/n1c(-c2cccs2)n[nH]c1=S	7.52% (inactive)
CCCn1c(C(O)c2cc(OC)ccc2OC)nc2ccccc21 (stereo not given)	17.6% (inactive)
Cn1c2ccccc2n2c(=O)c(=O)n(CC(=O)c3ccc(F)cc3)nc12	3.79% (inactive)
Cc1[nH]c(=O)c(C(=O)/C=C/c2ccccc2)c2c1CCCC2	24.5% (inactive)
CC(=O)Nc1cc(C(=O)O)ccc1S(=O)(=O)c1ccc(Cl)cc1	8.39% (inactive)
Cc1ccc(-c2n[nH]c(=S)n2/N=C/c2cc3c(cc2[N+](=O)[O-])OCO3)cc1	-11.7% (inactive)
COc1cc(/C=N/O)cc(Br)c1OCc1cccc(Cl)c1	68% (active)
O=C(OCN1C(=O)c2ccccc2C1=O)/C(=C\c1ccco1)NC(=O)c1ccccc1	-11.4% (inactive)
NC(=O)C1CCN(C(=O)c2ccc(-c3ccccc3)cc2)CC1	6.88% (inactive)
CC1Cc2ccccc2N1C(=O)c1cc2sccc2n1Cc1ccccc1 (stereo not given)	15.2% (inactive)
Cc1cc(C)c(C#N)c(SCc2[nH]nc3c2C(c2ccccc2)C(C#N)=C(N)O3)n1 (stereo not given)	-0.29% (inactive)
O=C(Cc1ccc(S(=O)(=O)N2CCCC2)s1)NC1CCCCCC1	31.8% (active)
Cc1c(C(=O)NCc2ccccc2)cnn1-c1ccccc1	9.12% (inactive)
Cc1ccc2oc(=O)c3cnn(CC(=O)N4CCN(c5ccccn5)CC4)c3c2c1	-3.03% (inactive)
O=C(CCS(=O)(=O)c1cccc2nsnc12)N1CCN(c2ccccc2F)CC1	30.8% (active)
Cc1cc(C)nc(NC(=O)C(C)N2C(=O)c3ccccc3C2=O)n1 (stereo not given)	-0.16% (inactive)
CCCSc1nc2c(c(=O)[nH]c(=O)n2C)n1CCc1ccccc1	16.6% (inactive)
COc1ccc(NC(=O)/C(Cl)=C(/Cl)S(=O)Cc2ccc(C)cc2)cn1 (stereo not given)	102% (active)
COc1ccc2c(c1OC)C(=O)c1ccccc1C2=O	1.8% (inactive)

SMILES	inhibition
CCOC(=O)CSc1nnc(-c2cccc(Br)c2)o1	31.6% (active)
O=C(CCc1ccccc1)NCc1cccnc1	6.95% (inactive)
CCn1cc(C(=O)N2CCN(Cc3ccc4c(c3)OCO4)CC2)c2cc(OC)c(OC)cc2c1=O	-2.75% (inactive)
CC(C)(C)c1nc(NCC2CCCO2)c2nnn(Cc3ccccc3)c2n1 (stereo not given)	12.5% (inactive)
CCOc1cc2[nH]c(=S)n(CCCN3CCCC3=O)c(=O)c2cc1OCC	35.1% (active)
COc1cc2c(cc1OC)C(C(=O)NCc1ccco1)C1c3ccccc3CCN1C2=O (stereo not given)	4.7% (inactive)
O=C(NC1CCN(Cc2ccccc2)CC1)c1ccccc1F	6.56% (inactive)
Cc1sc(NC(=O)C2C3CCC(O3)C2C(=O)O)c(C(=O)OC(C)C)c1-c1ccc(Cl)cc1 (stereo not given)	16.9% (inactive)
COc1ccc(C(=O)c2c(C)oc3cc([N+](=O)[O-])c(O)c([N+](=O)[O-])c23)cc1	15% (inactive)
Cn1cccc1Cc1nnc(SCC(=O)NCCc2ccccc2)n1-c1ccc(F)cc1	2.46% (inactive)
CCOc1ccccc1NC(=O)Nc1cc(OC)ccc1OC	14.3% (inactive)
CC1=CC(C)(C)N(C(=O)CSc2nnc(-c3ccccc3)o2)c2ccc(C)cc21	72.6% (active)
N#CC1=C(N)N(c2ccc(F)cc2)C(=O)C1	1.63% (inactive)
Cc1ccc(-n2c(C)cc(/C=N/Nc3ccc([N+](=O)[O-])cn3)c2C)c(C)c1	3.3% (inactive)
Cc1ccc(-c2noc(CC(c3ccccc3)c3ccccc3)n2)cc1	3.45% (inactive)
CCC(=O)c1ccc(OCC(O)CN2CCN(c3cccc(C(F)(F)F)c3)CC2)cc1 (stereo not given)	38.7% (active)
O=C(COC(=O)C12CC3CC(CC(C3)C1)C2)NCc1ccco1	17.3% (inactive)
FC(F)(F)c1nc2ccccc2nc1N/N=C/c1ccc(Cl)cc1	-2.3% (inactive)
CCN(CC)C(=O)CSc1nnc(CNc2ccc(F)cc2)n1Cc1ccco1	7.51% (inactive)
CC(c1ccco1)N(C(=O)Nc1ccccc1)C1CCCCC1 (stereo not given)	34.8% (active)
Cc1nc(-c2ccccc2)sc1-c1nc(-c2ccccc2)ncc1S(=O)(=O)c1ccccc1	12% (inactive)
COc1ccc(NC(C)=O)cc1NC(=O)CN1CCN(c2ccccn2)CC1	18.6% (inactive)
O=C(CSc1nnnn1-c1ccc2c(c1)CCC2)Nc1ccc2c(c1)OCCO2	39.2% (active)
